Results on 54 sequences are retold here after article PMC10726135, “HNF4α isoforms regulate the circadian balance between carbohydrate and lipid metabolism in the liver”.

In all, about 18,000 sequences were measured (“log2 normalized intensity”: median about 0.39, highest 2% from about 6.6 on). For the sample, the highest values were picked, then their nearest neighbours and some sequences at random.

The target of this test is T1, HNF4alpha2 (COS-7 nuclear extract) (Homo sapiens, UniProt P41235 1-474).
T1 sequence: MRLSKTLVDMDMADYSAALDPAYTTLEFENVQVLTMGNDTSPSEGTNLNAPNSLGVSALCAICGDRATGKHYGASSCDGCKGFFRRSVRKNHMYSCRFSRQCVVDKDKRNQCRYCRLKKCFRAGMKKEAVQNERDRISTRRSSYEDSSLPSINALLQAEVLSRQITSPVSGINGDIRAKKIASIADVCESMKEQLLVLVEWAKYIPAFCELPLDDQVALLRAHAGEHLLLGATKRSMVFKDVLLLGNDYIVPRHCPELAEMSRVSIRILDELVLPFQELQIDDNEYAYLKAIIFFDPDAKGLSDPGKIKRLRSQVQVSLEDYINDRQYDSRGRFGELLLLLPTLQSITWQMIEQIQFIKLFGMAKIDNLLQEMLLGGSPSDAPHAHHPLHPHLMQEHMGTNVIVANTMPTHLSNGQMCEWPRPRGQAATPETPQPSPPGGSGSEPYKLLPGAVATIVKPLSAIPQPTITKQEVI
Nature of the test: protein-binding microarray; COS-7 nuclear extract on double-stranded Agilent 4x180k PBM; binding buffer, salt, pH and temperature not given in the material; high values mean tight binding. Particulars: chain copies: 2; label: 3' end of strand 1 on the slide; dsDNA, one strand shown. In a few lines: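 Nuclear extracts came from COS-7 cells transiently transfected by CaPO4 with a human HNF4α isoform expression vector. They were applied to a custom Agilent SurePrint G3 4x180k array of ~60-nt oligonucleotides, made double-stranded, with ~44,000 test sequences spotted in quadruplicate. Bound HNF4α was imaged at 2-µm resolution on an Agilent G2565CA scanner. Binding signal was taken as background-corrected, normalized gProcessedSignal from Agilent software.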
On to “CCTTGCCCCACCCCCCACCCCAGAAGTATGGCCTAGGGAGATTAGAGTATCGGTCGA”, for which the binding signal is 6.2 log2 normalized intensity. For “CCATATCACATTTTAAGGTCTGGCATTCTTGCCTAGGGAGATTAGAGTATCGGTCGA”, the binding signal came to 1.37 log2 normalized intensity. With “GAGACTTTGGACTTTGGACTTGGGACTTTCGCCTAGGGAGATTAGAGTATCGGTCGA”, the binding signal was found to be 9.27 log2 normalized intensity. For the sequence “CTCATGTGGTCCTAAAATTGACCTTTGATCGCCTAGGGAGATTAGAGTATCGGTCGA”, the binding signal came out at 10.5 log2 normalized intensity. To “GGCACAGTAACCTGACCCCCAGTGGAATGTGCCTAGGGAGATTAGAGTATCGGTCGA” belongs 3.32 log2 normalized intensity. Next, “CAACTGGTATGTTAGATTAGTGTGCAGCTTGCCTAGGGAGATTAGAGTATCGGTCGA”: 0.891 log2 normalized intensity; “TCACAGTGTGGGGCAAATCTGAGGTCAAAGGCCTAGGGAGATTAGAGTATCGGTCGA”: 2.22 log2 normalized intensity. To “AGACCCTTATCAGTAGTTCTCCTTTCTGCCGCCTAGGGAGATTAGAGTATCGGTCGA” belongs 1.39 log2 normalized intensity; to “CGCTCCCCGACCTCCTGCTGCAGCTCTGGGGCCTAGGGAGATTAGAGTATCGGTCGA”, 0.0682 log2 normalized intensity.

As to “TCACAGGTTCCAGCATGGACTTCACAGCCTGCCTAGGGAGATTAGAGTATCGGTCGA”, the binding signal stood at -0.535 log2 normalized intensity. To “ACTGACCTTTGAGAGTCAACACTGAAATAGGCCTAGGGAGATTAGAGTATCGGTCGA” belongs 1.42 log2 normalized intensity; to “CCTTTGACCTTCGGCTTCCCCAGAGAAAGAGCCTAGGGAGATTAGAGTATCGGTCGA”, 3.03 log2 normalized intensity. To “CCCTGCCTGACCTGCCCTTTGTCCCTCCTGGCCTAGGGAGATTAGAGTATCGGTCGA” belongs 4.51 log2 normalized intensity; to “AAACTCTGAAGGCAAATTCTTAGAATTGCAGCCTAGGGAGATTAGAGTATCGGTCGA”, -0.775 log2 normalized intensity; to “TAACAGGATTTTTGCTGAAGACAGGCCAGGGCCTAGGGAGATTAGAGTATCGGTCGA”, -0.417 log2 normalized intensity. Next, “AAAAAATTACTGACCCTTGCACTGTAAGATGCCTAGGGAGATTAGAGTATCGGTCGA”: 3.49 log2 normalized intensity.

Take “ACACAGTACTTTGTACATGGGAATAGACATGCCTAGGGAGATTAGAGTATCGGTCGA”: the binding signal was 0.863 log2 normalized intensity.

In the case of “TGTCCCTCCTGACCTTTGGACTTGATAGAGGCCTAGGGAGATTAGAGTATCGGTCGA”, the binding signal was 9.11 log2 normalized intensity. To “GACAAAGGTCATTCATGTGCAGGTTGGAATGCCTAGGGAGATTAGAGTATCGGTCGA” belongs 2.77 log2 normalized intensity; to “AACACTTACACCTGGGTGCTCCCTCCCCCTGCCTAGGGAGATTAGAGTATCGGTCGA”, 4.36 log2 normalized intensity; to “AGGTCAGGGAGTAGGTTTGATTTGTGAAAGGCCTAGGGAGATTAGAGTATCGGTCGA”, 0.942 log2 normalized intensity. Next, “ATCTCAGCTCACTGTAACCTTTGCCCCCCTGCCTAGGGAGATTAGAGTATCGGTCGA”: 8.75 log2 normalized intensity; “GCCCTCCCCCAGAGAGAACAGTCCTACAAAGCCTAGGGAGATTAGAGTATCGGTCGA”: 2.08 log2 normalized intensity; “CTGGTTCTGCAAGGCAACTGACCTTTGGATGCCTAGGGAGATTAGAGTATCGGTCGA”: 8.08 log2 normalized intensity.

For “GAATCACTCACTGACCTCTTTTGGATTTTTGCCTAGGGAGATTAGAGTATCGGTCGA”, the binding signal is 1.73 log2 normalized intensity. On to “CATGCTCTTGGAATGTTGAACCTTTCTTTGGCCTAGGGAGATTAGAGTATCGGTCGA”, for which the binding signal turned out to be 2.64 log2 normalized intensity. Regarding “GACCAGTCTGCCTGACTCCAGAGTCCAAACGCCTAGGGAGATTAGAGTATCGGTCGA”, the binding signal stood at 2.77 log2 normalized intensity. To “GGAGAGAGTTTGGCCCCAGTTCCCATGGACGCCTAGGGAGATTAGAGTATCGGTCGA” belongs 1.18 log2 normalized intensity; to “AATTCACGTCATTTTGTCACCTACATGTGAGCCTAGGGAGATTAGAGTATCGGTCGA”, 1.67 log2 normalized intensity. For “CAGAGCTGTCGTCCCAGGGCAAAGGTCACCGCCTAGGGAGATTAGAGTATCGGTCGA”, the binding signal is 7.59 log2 normalized intensity. As to “TTGCACCAGTTTCTCAACAGACCCCTGAATGCCTAGGGAGATTAGAGTATCGGTCGA”, the binding signal worked out at 2.27 log2 normalized intensity. Next, “GCATGGAATGACTTTGGGGAAATGACCTTTGCCTAGGGAGATTAGAGTATCGGTCGA”: 7.23 log2 normalized intensity; “ACCTTTAGCACCGTAAGAGAGTATTTCCCAGCCTAGGGAGATTAGAGTATCGGTCGA”: 1.13 log2 normalized intensity; “AAGCATTTGGAGATTGCCACCTTGGTGAGAGCCTAGGGAGATTAGAGTATCGGTCGA”: 0.715 log2 normalized intensity. Consider “TTGTTTTTGCTTGGAATGCCCTTATCTCATGCCTAGGGAGATTAGAGTATCGGTCGA”, for which the binding signal is 2.32 log2 normalized intensity. Consider “AGGGATTCCTGAAGATCGCAGACTTTGGACGCCTAGGGAGATTAGAGTATCGGTCGA”, for which the binding signal was 5.66 log2 normalized intensity. Next, “CATACTTCTTCCTGTTTGACCTTCGAACCCGCCTAGGGAGATTAGAGTATCGGTCGA”: 9.59 log2 normalized intensity. Regarding “CAAAGGTCATAATTTGATCCAGTGTGCAAAGCCTAGGGAGATTAGAGTATCGGTCGA”, the binding signal came to 3.35 log2 normalized intensity.

Regarding “TATACCTGTACACTTACAAGTGTACAAAGGGCCTAGGGAGATTAGAGTATCGGTCGA”, the binding signal was 2.65 log2 normalized intensity. Next, “AGTACCTCTCAAAAATCTCACTCACCCTAAGCCTAGGGAGATTAGAGTATCGGTCGA”: -0.279 log2 normalized intensity; “CTAAGCAGGCACATTCCAGGACCTTTGCTCGCCTAGGGAGATTAGAGTATCGGTCGA”: 4.08 log2 normalized intensity. To “TTGATATTTATCAAGATGAACTTTGACCCAGCCTAGGGAGATTAGAGTATCGGTCGA” belongs 10.8 log2 normalized intensity; to “AGTGCGATGATCATGGCTCACTGCACCTTGGCCTAGGGAGATTAGAGTATCGGTCGA”, 0.629 log2 normalized intensity. To “TCAGGCACAGCTCGACCTTTGACCTTCGGCGCCTAGGGAGATTAGAGTATCGGTCGA” belongs 10.2 log2 normalized intensity; to “GGAGTGACCCTGGGAGCAAAGGTCAAGAGTGCCTAGGGAGATTAGAGTATCGGTCGA”, 6.55 log2 normalized intensity.

For “ACTGCATTCCCTTTCTCCTCCCCTCCCCTCGCCTAGGGAGATTAGAGTATCGGTCGA”, the binding signal is 4.31 log2 normalized intensity. On to “ATCTAGGTGAGGGATGAGGACTTTGATCAGGCCTAGGGAGATTAGAGTATCGGTCGA”, for which the binding signal is 6.01 log2 normalized intensity.

Consider “CCTTTTTTGAAGGTTAAAGTCCATTTTTGAGCCTAGGGAGATTAGAGTATCGGTCGA”, for which the binding signal amounted to 6.53 log2 normalized intensity.

For “CAGTGGGCCCAGAGCACAACCTTTGGCCGTGCCTAGGGAGATTAGAGTATCGGTCGA”, the binding signal was found to be 4.45 log2 normalized intensity. Next, “AGCCTACCCACCCACACCTCCCCTTTGTTTGCCTAGGGAGATTAGAGTATCGGTCGA”: 3.59 log2 normalized intensity; “ACCCTTTGAGTCCTTCATGGCTACCCTTCAGCCTAGGGAGATTAGAGTATCGGTCGA”: 0.859 log2 normalized intensity.

Take “TGTTACTTATAAATAATCTCAACCATACAAGCCTAGGGAGATTAGAGTATCGGTCGA”: the binding signal was determined as -0.991 log2 normalized intensity.

Regarding “GATGTTCGTTTGGATCGCTTGGCTCAGGCCGCCTAGGGAGATTAGAGTATCGGTCGA”, the binding signal was -0.819 log2 normalized intensity. To “TAAGGAGCTGAGTCATAGTGGACTTTGCCTGCCTAGGGAGATTAGAGTATCGGTCGA” belongs 6.9 log2 normalized intensity.
